The record followed here is PubChem BioAssay AID504834 (National Center for Advancing Translational Sciences (NCATS), 2011).

The campaign covered roughly 320,000 compounds. About 22,000 (6.9%) were called active. Another 27% or so got no clear call; they are omitted. The sample holds actives, similar compounds and a random draw of the others, so the mix is not that of the screen. A number with no mark means an inactive call. Calls come from the whole dose curve; as a rule, active = well fitted inhibition curve with a large enough effect; inconclusive = small, poorly fitted or top-dose-only effect, or another doubt; inactive = no such curve, though single readings can be large or run the other way.
% is set by controls: 0 for no effect and ±100 for the full control effect; potency is the fitted concentration of half-maximal effect.

This assay is described as follows: Primary qHTS for delayed death inhibitors of the malarial parasite plastid, 96 hour incubation. To be noted: P. falciparum luciferase reporter growth; series mostly up to 28.7 µM; activity change, negative = inhibition: at the top concentration. The essentials:
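Luminescence readout: decreased luciferase signal marks inhibited growth of reporter-expressing P. falciparum in infected red cells (2% hematocrit, 0.05% parasitemia final), exposed to compound two generations (96 h, 37 C, 5% CO2).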
Background: In qHTS, concentration-response curves come from the screen itself.
For the compound `Cc1cccn2c(=O)nc(SCC(=O)NCc3ccccc3Cl)nc12`, the “activity change, negative = inhibition” value is -16.4%.
The same measure, in the same setting: to `COc1cccc(NC(=O)COC(=O)/C=C/c2ccco2)c1` belongs -5.91%.
The same measure, in the same setting: to `O=C(CNS(=O)(=O)c1ccccc1)N1CCN(C(=O)c2ccco2)CC1` belongs 33.3%; to `Cc1ccc(-c2csc(SCC(=O)Nc3cc(C)on3)n2)cc1`, -16.1%.
Consider `O=C(CSc1ccccc1)Nc1nnc(/C=C/c2ccccc2)s1`, for which the “activity change, negative = inhibition” value was -19.1%.
The same measure, in the same setting: to `CCc1ccc[n+](-c2nc([O-])sc2C=O)c1` belongs 3.32%.
On to `C=CCC1(CC=C)CCCN1C(=O)CC1C(=O)NCCN1Cc1ccccc1OC` (stereo not drawn), for which the Potency was 10.4 µM (active).
As to `COc1ccccc1C(=O)NC(CCSC)C(=O)N1CCN(C/C=C/c2ccccc2)CC1` (stereo not drawn), the Potency was 11.7 µM (active).
As for `CC(=O)Nc1ccc(SC[C@H](Cc2ccccc2)N2CC[C@@H](C)CCC2=O)cc1`, the Potency is 3.29 µM (active).
On to `Cc1cccc(-c2c(NC(=O)c3ccco3)oc3ccc(Cl)cc3c2=O)c1`, for which the “activity change, negative = inhibition” value is 2.39%.
For `COc1cccc(CN2CCN(Cc3ccc4cccc(F)c4n3)CC2CCO)c1` (stereo not drawn), the “activity change, negative = inhibition” value was 24.6%.
`CCOc1ccc(-n2c(SCC(N)=O)nnc2-c2ccco2)cc1`: the Potency was 3.7 µM (active).
Turning to `CNS(=O)(=O)c1cccc(C(=O)OCCCC(=O)c2ccccc2)c1`, the “activity change, negative = inhibition” value is -12.1%.
Regarding `Cc1cc(OCCN2CCCC2)cc(C(C)C)c1`, the Potency was 10.4 µM (active).
Take `CCN(CC)C(=O)C1CCC(C)(C(=O)O)C1(C)C` (stereo not drawn): the “activity change, negative = inhibition” value was -17%.
With `O=C(CNC(=O)c1cccs1)N/N=C/c1cccc(Br)c1`, the “activity change, negative = inhibition” value is 38.7%.
The same measure, in the same setting: to `Cc1nc2sccn2c(=O)c1S(=O)(=O)NCCc1ccccc1` belongs 0%.
Same read-out and setting: with `O=C(OCCN=C1NS(=O)(=O)c2ccccc21)c1cccc([N+](=O)[O-])c1` the figure was 48.1%.
For `Cc1ccc2[nH]c(=O)c(CN(C)S(=O)(=O)c3cccc4nonc34)cc2c1`, the “activity change, negative = inhibition” value is -24.7%.
The same measure, in the same setting: to `CC1C(=O)N2CCCc3cc(S(=O)(=O)NCc4ccc(F)cc4)cc1c32` (stereo not drawn) belongs -6.87%; to `CC(C)Oc1ccc(/C=N/NC(=O)c2nnn(-c3nonc3N)c2CN(C)C2CCCCC2)cc1`, 38.5%.
`CCn1cc(CN2CCC(C(=O)Nc3cccc(-c4cccc(Cl)c4)c3)CC2)cn1`: the “activity change, negative = inhibition” value is 26.2%.
`COc1ccc(C2/C=C\CN(S(=O)(=O)c3cccs3)CC(=O)N2Cc2ccc(F)cc2)cc1` (stereo not drawn): the Potency is 10.4 µM (active).
Turning to `CSc1c(SCc2ccccc2)cnn(Cc2ccccc2)c1=O`, the Potency was 9.28 µM (active).
On to `CCn1c(SCC(=O)NC2=NCCS2)nnc1C(C)NC(=O)c1ccccc1F` (stereo not drawn), for which the “activity change, negative = inhibition” value was 19.2%.
On the same count and under the same terms, with `CC1CCCCN1C(=O)Cn1c(=O)oc2cc(S(=O)(=O)N3CCCCC3)ccc21` (stereo not drawn) the figure was -24%; with `CC(=O)c1cccc(CN2CCC(CO)(Cc3ccccc3)CC2)c1`, -0.673%; with `CCS(=O)(=O)N1Cc2ccccc2CC1C(=O)Nc1ccc(OC)cc1OC` (stereo not drawn), -16.9%.
As for `O=C(CSC1=Nc2ccccc2C2=NC(CC(=O)NCc3ccco3)C(=O)N12)NCc1ccco1` (stereo not drawn), the Potency was 1.85 µM (active).
For `COCCN(C(=O)CCC(=O)Nc1nccs1)C(C(=O)NCCC(C)C)c1ccc(F)cc1` (stereo not drawn), the “activity change, negative = inhibition” value was 20%.
The same measure, in the same setting: with `COC(=O)CN1C(=O)[C@H]2[C@@H](C3CC3)N3C(=O)CN(Cc4ccc(-c5ccccc5)cc4)C(=O)[C@@]3(Cc3ccccc3)[C@H]2C1=O` the figure was 40.9%.
Same read-out and setting: with `CCCn1c(C(O)c2ccc(OCC)cc2)nc2ccccc21` (stereo not drawn) the figure was 69.5%.
Regarding `CNc1nc(SC)nc(N(C#N)CC(=O)OC)n1`, the Potency was 8.28 µM (active).
For `O=C(Nc1ncccc1O)c1ccc(S(=O)(=O)N2CCCCCC2)cc1`, the Potency is 5.22 µM (active).
With `C/C(=N\NC(=S)NC(C)C)c1ccc(C(C)(C)C)cc1`, the Potency was 3.7 µM (active).
In the case of `CC(=O)N(Cc1cc(=O)[nH]c2ccccc12)c1ccc(C)cc1C`, the “activity change, negative = inhibition” value was -0.0262%.
With `N#Cc1cccc(CSc2ncnc(N)n2)c1`, the “activity change, negative = inhibition” value is 2.96%.
As to `O=C(O)/C=C/c1cn(Cc2ccccc2)nc1-c1cccs1`, the “activity change, negative = inhibition” value is 2.18%.
Still for that read-out and setting: with `C#CCOCCOCCOCCNc1nc(N2CCN(C(=O)Cn3cc(CCCCN)nn3)CC2)nc(N2CCN(C(=O)[C@H](CCCCN)n3cc(CCC(=O)O)nn3)CC2)n1` the figure was -25.7%; with `C=CCn1c(SCC(=O)NCCCO)nc2sc3c(c2c1=O)CCC3`, 44.6%.
For the compound `CSc1nc(-c2ccco2)nn1C(=O)c1ccccc1Cl`, the “activity change, negative = inhibition” value was -15.5%.
Regarding `Cn1cccc1C(=O)N1CCc2ccccc2C1`, the “activity change, negative = inhibition” value was 0.7%.
With `O=C(O)c1cccc(S(=O)(=O)N2CC=C(c3ccccc3)CC2)c1`, the “activity change, negative = inhibition” value was -9.09%.
Turning to `COc1ccc(CCNC(=O)C2CCCN2C(=O)Nc2ccccc2)cc1OC` (stereo not drawn), the “activity change, negative = inhibition” value was -9.5%.
In the case of `COc1ccc(S(=O)(=O)n2nc(C)c(S(=O)(=O)N3CCOCC3)c2C)cc1`, the “activity change, negative = inhibition” value is -11.4%.
Same read-out and setting: to `CCOc1ccccc1N1CCN(C(=O)c2ccc3[nH]c(C)c(C)c3c2)CC1` belongs 0%.
Turning to `Cc1cc(-n2cnc(-c3cn(C)nc3C)n2)no1`, the “activity change, negative = inhibition” value was 48.3%.
In the case of `Cc1ccc2nc(C)c3c(c2c1)N(c1ccccc1)CC3`, the Potency was 6.57 µM (active).
On to `CCCN(CC(=O)Nc1ccccc1OC)C(=O)CCC(=O)c1ccc(F)cc1`, for which the “activity change, negative = inhibition” value is 1.55%.
Same read-out and setting: with `Cc1ccc2cc(C#N)c(NCCNC(=S)NCCCN3CCOCC3)nc2c1` the figure was 31.8%; with `Cc1ccc(CNC(=O)CC(NC(=O)c2ccccc2)c2ccccc2)cc1` (stereo not drawn), -14.6%; with `Cc1ccc(S(=O)(=O)n2nc(OC(=O)C(C)(C)C)cc2N)cc1`, 0%.
With `Cc1ccccc1N1CCN(S(=O)(=O)c2ccc3ccccc3c2)CC1`, the “activity change, negative = inhibition” value was 14.2%.
Regarding `Cc1ccc(-c2csc(NNC(=O)c3ccccc3)n2)cc1`, the Potency is 3.7 µM (active).
Turning to `Cc1ccc(CNC(=O)C2CCN(S(=O)(=O)c3ccc4nc5c(c(C(=O)O)c4c3)CC(C)CC5)CC2)cc1` (stereo not drawn), the “activity change, negative = inhibition” value was -15.1%.
For the compound `Clc1ccc2c(c1)C1=C(C(c3ccncc3)O2)C(c2ccc(Br)cc2)n2ncnc2N1` (stereo not drawn), the Potency is 3.29 µM (active).
For the compound `Cc1csc(NC(=O)CSc2ccc(-c3ccc(F)cc3)nn2)n1`, the activity change, negative = inhibition was -36.6% [at 1.15 µM].
With `COc1ccc(NC(=O)CSCc2ccc([N+](=O)[O-])cc2)cc1OC`, the “activity change, negative = inhibition” value is 0%.
Take `CCOC(=O)C1CCN(C(=O)Cn2nc(C)c3c(C)n(-c4ccccc4)nc3c2=O)CC1`: the “activity change, negative = inhibition” value is 62.5%.
In the case of `Cc1nc2nc(SCC(=O)Nc3cccc(F)c3)[nH]c2cc1Br`, the “activity change, negative = inhibition” value is 16.6%.
For the compound `O=C(Cc1cccs1)Nc1cccc(-c2nc3ccccc3[nH]2)c1`, the “activity change, negative = inhibition” value was -7.98%.
Still for that read-out and setting: with `Cc1cccc(C)c1N1C(=O)CN(Cc2ccccc2)C1=S` the figure was 23%.
Consider `Fc1ccc(/C=N/Nc2nc(-c3cccnc3)nc3ccccc23)cc1`, for which the “activity change, negative = inhibition” value was 0%.
Take `O=C(CSC1=Nc2ccccc2C2=NC(c3ccccc3)C(=O)N12)NCC1CCCO1` (stereo not drawn): the Potency was 7.38 µM (active).
With `CCN1CCN(CCNC(=O)c2ccc3c(c2)NC(=O)/C(=C\c2ccc(OC)c(OC)c2)S3)CC1`, the “activity change, negative = inhibition” value is -26.6%.
In the case of `NC(=O)NC(CC(=O)NNC(=O)c1ccccn1)c1ccc(Cl)cc1` (stereo not drawn), the “activity change, negative = inhibition” value is -1.93%.
For `O=C(O)c1ccccc1-c1ccccc1C(=O)NCCc1ccccc1`, the “activity change, negative = inhibition” value is 0%.
Same read-out and setting: with `CC(C)(C)OC(=O)NC(Cc1ccccc1)C(=O)NC(CSC1CCCCO1)C(=O)NN` (stereo not drawn) the figure was -13.4%.
